Test results reported in PubChem BioAssay (NCATS).
Records with an inconclusive call do not appear. The list shows a part of the results. Active and inactive are the calls of the source. Unless noted, calls come from the whole dose curve; as a rule, active = well fitted curve in the direction sought with a large enough effect; inconclusive = small, poorly fitted or top-dose-only effect, or another doubt; inactive = no such curve, though single readings can be large; an effect the other way counts as inactive or inconclusive.

Experiments:
[1] = target: Tyrosyl-DNA phosphodiesterase 1 (Homo sapiens) (UniProt Q9NUW8); test: Confirmation Assay for Inhibitors of Tyrosyl-DNA Phosphodiesterase (TDP1) (AID 489007); conditions: recombinant human TDP1 enzymatic activity, dose-response; note: potency is the fitted concentration of half-maximal effect; nearly all actives have a fitted effect of over 40% in size
Sequence of Tyrosyl-DNA phosphodiesterase 1 (Homo sapiens) (Q9NUW8 whole entry, looked up): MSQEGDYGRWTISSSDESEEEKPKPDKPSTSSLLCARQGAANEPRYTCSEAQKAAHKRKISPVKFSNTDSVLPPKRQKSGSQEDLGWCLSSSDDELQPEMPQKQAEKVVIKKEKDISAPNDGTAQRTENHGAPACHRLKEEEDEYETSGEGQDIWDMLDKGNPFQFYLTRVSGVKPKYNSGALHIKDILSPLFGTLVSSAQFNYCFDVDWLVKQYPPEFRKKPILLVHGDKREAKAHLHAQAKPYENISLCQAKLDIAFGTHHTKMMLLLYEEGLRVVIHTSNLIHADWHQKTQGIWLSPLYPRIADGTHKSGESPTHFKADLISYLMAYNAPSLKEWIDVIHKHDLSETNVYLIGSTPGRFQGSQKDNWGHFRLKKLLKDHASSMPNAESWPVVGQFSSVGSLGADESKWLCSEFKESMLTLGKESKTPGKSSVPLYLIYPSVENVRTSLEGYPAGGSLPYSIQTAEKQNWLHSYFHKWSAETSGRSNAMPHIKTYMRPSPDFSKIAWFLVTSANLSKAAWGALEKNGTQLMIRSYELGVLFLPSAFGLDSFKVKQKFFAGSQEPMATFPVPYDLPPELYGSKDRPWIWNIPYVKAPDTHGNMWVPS
Outline: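 Tdp1 1 nM + cpd, 15 min RT; add biotin/phosphotyrosine-FITC oligo 15 nM, 5 min RT; add AS donor/acceptor beads 10 ug/ml, 10 min RT; read AlphaScreen. No-enzyme wells = max signal.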

[2] = target: Rap guanine nucleotide exchange factor 3 (Homo sapiens) (UniProt O95398); test: Confirmatory qHTS for agonist of cAMP-regulated guanine nucleotide exchange factor 3 (EPAC1) (AID 1645881);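 note: EPAC1 catalysed release of BODIPY-GDP from Rap1B seen as fluorescence loss; 100% = effect of cAMP agonist control; nearly all actives have a fitted effect of over 75% in size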
Sequence of Rap guanine nucleotide exchange factor 3 (Homo sapiens) (O95398 whole entry, looked up): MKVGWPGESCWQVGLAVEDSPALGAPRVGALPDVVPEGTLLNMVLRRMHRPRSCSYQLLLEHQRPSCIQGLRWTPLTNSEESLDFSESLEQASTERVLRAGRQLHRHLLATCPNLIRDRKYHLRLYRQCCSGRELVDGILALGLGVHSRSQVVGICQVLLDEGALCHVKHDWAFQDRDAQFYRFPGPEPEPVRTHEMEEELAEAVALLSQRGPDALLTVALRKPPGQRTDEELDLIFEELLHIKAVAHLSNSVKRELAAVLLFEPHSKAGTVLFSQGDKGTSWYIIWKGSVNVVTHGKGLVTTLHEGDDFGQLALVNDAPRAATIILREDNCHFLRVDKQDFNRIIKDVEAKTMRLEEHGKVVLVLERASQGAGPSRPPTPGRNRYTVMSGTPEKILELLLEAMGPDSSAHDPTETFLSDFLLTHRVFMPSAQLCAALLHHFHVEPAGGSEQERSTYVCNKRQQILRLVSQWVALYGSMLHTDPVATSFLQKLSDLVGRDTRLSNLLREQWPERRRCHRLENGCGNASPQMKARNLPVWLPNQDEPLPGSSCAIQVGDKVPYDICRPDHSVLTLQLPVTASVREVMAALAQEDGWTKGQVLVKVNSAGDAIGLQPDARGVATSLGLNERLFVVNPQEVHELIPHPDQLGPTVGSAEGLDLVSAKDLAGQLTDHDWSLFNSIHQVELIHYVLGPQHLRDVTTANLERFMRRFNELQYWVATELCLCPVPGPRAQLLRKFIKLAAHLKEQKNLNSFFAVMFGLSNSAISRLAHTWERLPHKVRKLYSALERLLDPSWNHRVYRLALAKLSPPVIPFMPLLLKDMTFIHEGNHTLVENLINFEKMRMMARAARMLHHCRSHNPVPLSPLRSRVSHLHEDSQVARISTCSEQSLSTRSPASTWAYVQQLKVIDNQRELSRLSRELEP

[3] = target: Rap guanine nucleotide exchange factor 4 (Homo sapiens) (UniProt Q8WZA2); test: Confirmatory qHTS for agonist of cAMP-regulated guanine nucleotide exchange factor 4 (EPAC2) (AID 1645884);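 note: nucleotide exchange releases bodipy-GDP from Rap1 and this lowers its fluorescence; % is set by controls: 0 for no effect and ±100 for the full control effect; nearly all actives have a fitted effect of over 65% in size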
Sequence of Rap guanine nucleotide exchange factor 4 (Homo sapiens) (Q8WZA2 whole entry, looked up): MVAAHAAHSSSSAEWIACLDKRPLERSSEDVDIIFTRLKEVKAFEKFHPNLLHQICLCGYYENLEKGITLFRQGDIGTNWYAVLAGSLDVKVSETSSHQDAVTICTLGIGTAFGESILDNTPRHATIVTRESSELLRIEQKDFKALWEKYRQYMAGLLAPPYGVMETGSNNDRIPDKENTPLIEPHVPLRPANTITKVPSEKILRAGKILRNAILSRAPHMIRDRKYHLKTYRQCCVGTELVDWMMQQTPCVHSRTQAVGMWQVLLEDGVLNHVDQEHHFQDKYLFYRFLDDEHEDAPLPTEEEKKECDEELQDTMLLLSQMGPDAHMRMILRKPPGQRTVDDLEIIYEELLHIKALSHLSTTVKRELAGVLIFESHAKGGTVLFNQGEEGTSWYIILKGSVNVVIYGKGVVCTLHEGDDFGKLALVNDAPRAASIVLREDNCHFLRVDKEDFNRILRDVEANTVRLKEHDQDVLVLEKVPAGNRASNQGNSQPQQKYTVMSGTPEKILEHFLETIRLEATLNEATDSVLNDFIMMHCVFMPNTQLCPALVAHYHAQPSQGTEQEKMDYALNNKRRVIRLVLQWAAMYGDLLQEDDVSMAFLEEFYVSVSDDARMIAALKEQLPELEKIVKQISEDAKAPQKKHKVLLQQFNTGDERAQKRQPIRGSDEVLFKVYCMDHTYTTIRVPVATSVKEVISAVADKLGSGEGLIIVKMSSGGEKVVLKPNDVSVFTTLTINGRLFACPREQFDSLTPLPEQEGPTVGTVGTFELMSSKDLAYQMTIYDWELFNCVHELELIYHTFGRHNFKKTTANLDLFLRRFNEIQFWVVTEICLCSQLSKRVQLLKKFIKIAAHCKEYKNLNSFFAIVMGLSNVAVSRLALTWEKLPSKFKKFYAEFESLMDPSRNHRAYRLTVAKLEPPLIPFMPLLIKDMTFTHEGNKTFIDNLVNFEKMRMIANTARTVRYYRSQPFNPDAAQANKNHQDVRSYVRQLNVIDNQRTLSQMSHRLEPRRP

[4] = target: Rap guanine nucleotide exchange factor 4 (Homo sapiens) (UniProt Q8WZA2); test: Confirmatory qHTS for antagonist of cAMP-regulated guanine nucleotide exchange factor 4 (EPAC2) (AID 1645885); note: nearly all actives have a fitted effect of over 25% in size; note: potency is the fitted concentration of half-maximal effect; for activity change, negative = inhibition: % is set by controls: 0 for no effect and ±100 for the full control effect
[5] = target: Rap guanine nucleotide exchange factor 3 (Homo sapiens) (UniProt O95398); test: Counterscreen qHTS for antagonist of cAMP-regulated guanine nucleotide exchange factor 3 (EPAC1) (AID 1645888);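 note: fluorescence loss as bound BODIPY-GDP is released from Rap1B; % of control where 0% means no effect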
Outline: (§1)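 Rap1B–BODIPY-GDP (250 nM) with 50 uM GDP; compounds pin-transferred to 9.74 nM–152 uM final (activator) or from 7.32 nM upwards (inhibitor). Fluorescence Ex/Em 480/540 nm read at 5 and 30 min, then after adding cAMP or buffer, at room temperature.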

[6] = target: Rap guanine nucleotide exchange factor 3 (Homo sapiens) (UniProt O95398); test: Counterscreen qHTS for agonist of cAMP-regulated guanine nucleotide exchange factor 3 (EPAC1) (AID 1645889); note: % of control where 0% means no effect; nearly all actives have a fitted effect of over 40% in size
Outline: as §1

[7] = target: Tumor susceptibility gene 101 protein (Homo sapiens) (UniProt Q99816); test: qHTS Assay for Iinhibitors of HIV-1 Budding by Blocking the Interaction of PTAP/TSG101: Hit Validation (AID 651600); note: potency is the fitted concentration of half-maximal effect; nearly all actives have a fitted effect of over 70% in size
Sequence of Tumor susceptibility gene 101 protein (Homo sapiens) (Q99816 whole entry, looked up, the tested form may be a part): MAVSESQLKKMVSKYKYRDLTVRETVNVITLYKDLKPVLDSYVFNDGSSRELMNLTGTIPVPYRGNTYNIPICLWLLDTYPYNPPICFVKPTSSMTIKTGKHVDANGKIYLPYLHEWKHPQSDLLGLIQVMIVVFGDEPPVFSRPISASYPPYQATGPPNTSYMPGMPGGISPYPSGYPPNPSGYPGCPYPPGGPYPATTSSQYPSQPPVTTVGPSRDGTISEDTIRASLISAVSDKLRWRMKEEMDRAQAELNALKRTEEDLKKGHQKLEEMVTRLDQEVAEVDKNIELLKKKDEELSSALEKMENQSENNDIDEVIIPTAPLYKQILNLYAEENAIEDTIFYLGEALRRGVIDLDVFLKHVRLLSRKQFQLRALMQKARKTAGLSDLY
Outline: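 Fluorescence polarization binding assay: Tsg101 binding domain (10 uM final) pre-dispensed with compounds, then FITC-labeled PTAP-motif peptide (50 nM final) added; 20 min at r.t. in HEPES pH 7.5 buffer with NaCl, Tween 20, EDTA, TCEP.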

[8] = target: Vitamin D3 receptor (Homo sapiens) (UniProt P11473); test: qHTS for Inhibitors of the vitamin D receptor (VDR): Hit Validation in Primary Screen (AID 602199); conditions: VDR-coactivator inhibition assay, qHTS confirmation; note: potency is the fitted concentration of half-maximal effect
Sequence of Vitamin D3 receptor (Homo sapiens) (P11473 whole entry, looked up, the tested form may be a part): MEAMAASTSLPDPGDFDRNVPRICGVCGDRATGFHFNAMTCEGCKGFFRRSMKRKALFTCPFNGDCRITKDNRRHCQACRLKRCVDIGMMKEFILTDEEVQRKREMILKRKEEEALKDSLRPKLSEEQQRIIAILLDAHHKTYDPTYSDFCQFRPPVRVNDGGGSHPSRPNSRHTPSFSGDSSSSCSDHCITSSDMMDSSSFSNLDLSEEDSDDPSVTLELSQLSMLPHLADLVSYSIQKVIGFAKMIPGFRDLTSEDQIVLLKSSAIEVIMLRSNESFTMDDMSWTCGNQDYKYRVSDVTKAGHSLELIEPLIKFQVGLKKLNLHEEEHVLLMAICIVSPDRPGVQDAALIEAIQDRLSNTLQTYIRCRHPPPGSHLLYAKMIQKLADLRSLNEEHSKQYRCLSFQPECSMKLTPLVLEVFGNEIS
Outline: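 Fluorescence polarization (Ex 620/Em 688 nm) of Alexa 647-SRC2-3 peptide with 800 nM VDR and 5 uM LG19078. Compounds at several concentrations, 2 h at room temperature.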

[9] = target: Vitamin D3 receptor (Homo sapiens) (UniProt P11473); test: qHTS for Inhibitors of the vitamin D receptor (VDR): Hit Validation using a Fluorescein Assay (AID 602200); conditions: VDR-coactivator binding, fluorescein fluorescence polarization; note: potency is the fitted concentration of half-maximal effect
Outline: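 Fluorescence polarization: 1.5 uM VDR-LBD, 5 uM LG19078 and 5 nM fluorescein-labeled SRC2-3 peptide (final) with compounds, 2 h at room temperature. Read at Ex 495/Em 520 nm; peptide-only wells served as control.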

[10] = target: Vitamin D3 receptor (Homo sapiens) (UniProt P11473); test: qHTS for Inhibitors of the vitamin D receptor (VDR): Hit Validation using a Beta-Lactamase Assay (AID 602202); note: potency is the fitted concentration of half-maximal effect
Outline: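 Stably transfected HEK293 cells expressing VDR-GAL4 DNA-binding domain fusion with UAS-driven beta-lactamase reporter, activated by agonist LG190178; compounds incubated 18 h, then FRET beta-lactam substrate 2 h; cleaved substrate read at 447 nm emission.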

[11] = qHTS for Inhibitors of the vitamin D receptor (VDR): Hit Validation using a Cytotoxicity Assay (AID 602204);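 note: cells co-treated with VDR agonist LG190178 at 300 nM; potency is the fitted concentration of half-maximal effect; nearly all actives have a fitted effect of over 75% in size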
Outline: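 First, 20,000 cells are dispensed per well. Next comes a 4 h incubation, then compound addition and an 18 h incubation. Finally, ATP-based luminescent reagent is added and plates are read after 30 min.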

[12] = target: DNA polymerase eta (Homo sapiens) (UniProt Q9Y253); test: qHTS for Inhibitors of Polymerase Eta: Confirmatory Assay for Cherry-picked Compounds (AID 720502); conditions: Pol eta primer extension, TAMRA/BHQ fluorescence, 10 min; note: potency is the fitted concentration of half-maximal effect
Sequence of DNA polymerase eta (Homo sapiens) (Q9Y253 whole entry, looked up): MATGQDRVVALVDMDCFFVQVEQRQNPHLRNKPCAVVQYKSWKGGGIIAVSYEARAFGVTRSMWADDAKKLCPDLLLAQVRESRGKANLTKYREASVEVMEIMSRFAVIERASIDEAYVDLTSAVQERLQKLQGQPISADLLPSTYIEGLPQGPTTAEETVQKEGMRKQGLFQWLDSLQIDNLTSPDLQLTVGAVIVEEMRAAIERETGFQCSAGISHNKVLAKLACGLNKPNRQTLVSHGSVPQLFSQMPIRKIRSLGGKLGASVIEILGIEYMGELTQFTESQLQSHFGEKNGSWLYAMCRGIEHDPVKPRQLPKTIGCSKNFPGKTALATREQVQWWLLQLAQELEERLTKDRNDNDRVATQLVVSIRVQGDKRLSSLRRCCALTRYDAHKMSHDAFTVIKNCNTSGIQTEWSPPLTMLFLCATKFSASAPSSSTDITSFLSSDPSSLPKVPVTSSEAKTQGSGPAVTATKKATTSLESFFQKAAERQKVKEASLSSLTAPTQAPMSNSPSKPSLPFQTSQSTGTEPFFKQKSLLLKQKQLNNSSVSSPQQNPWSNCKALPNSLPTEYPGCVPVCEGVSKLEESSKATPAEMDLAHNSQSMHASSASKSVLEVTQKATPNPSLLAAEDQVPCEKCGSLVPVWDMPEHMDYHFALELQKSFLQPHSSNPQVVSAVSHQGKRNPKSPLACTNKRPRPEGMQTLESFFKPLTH
Outline: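 The reaction starts with 50 nM final labeled DNA substrate added to Pol eta (10 nM) that had sat with compound for 15 min. TAMRA emission at 598 nm is read at 0 and 10 min.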

[13] = AP1 Signaling Pathway (AID 357; active = well fitted curve in either direction with a large enough effect, not every such curve was filed as active;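 note: ME-180 reporter cells stimulated with EGF at its EC50 level; % is set by controls: 0 for no effect and ±100 for the full control effect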); conditions: ME-180 AP-1-bla reporter, EGF-induced, beta-lactamase ratio, 5 h; at 7.69 µM (top of the series) unless noted
Outline: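 Modulation of EGF-driven AP-1 transcription was assessed with a beta-lactamase reporter in ME-180 cells. Compound and EC50 EGF were co-incubated 5 hours at 37 °C before 2.5-hour CCF4 loading at room temperature and dual-emission reading.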

[14] = NFAT Signaling Pathway (AID 444; active = well fitted curve in either direction with a large enough effect, not every such curve was filed as active;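 note: carbachol stimulus at about its EC50 of 1 µM final; % is set by controls: 0 for no effect and ±100 for the full control effect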); conditions: Jurkat NFAT-bla M1, carbachol, beta-lactamase ratio, 5 h; at 7.69 µM (top of the series) unless noted
Outline: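 Jurkat cells with NFAT-driven β-lactamase reporter and co-expressed M1 receptor, stimulated with carbachol (final 1 uM, ~EC50), compound titration, 5 h at 37 °C. CCF4 loaded 1 h at RT; 460/530 nm ratio gave %activity and AC50.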

[15] = Stat Signaling Pathway (AID 446; active = well fitted curve in either direction with a large enough effect, not every such curve was filed as active;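 note: ME-180 cervical cancer cells given 40 pM IL-6 alongside compound; SIE-controlled beta-lactamase reporter measured as 460/530 nm FRET emission ratio; % is set by controls: 0 for no effect and ±100 for the full control effect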)
Outline: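 ME-180 cells carrying a SIE-driven beta-lactamase reporter are stimulated with 40 pM IL-6 for 5 h at 37C in the presence of compound. The 460/530 nm FRET substrate ratio is read after 2.5 h at RT. Data are normalised to 300 pM IL-6 and to 125 nM JAK inhibitor controls.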

[16] = target: Glucocorticoid receptor (Homo sapiens) (UniProt P04150); test: GR-GFP Redistribution (AID 450;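 active = compounds whose dose series gives a full or clear partial fitted curve of increased nuclear translocation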; note: potency is the fitted concentration of half-maximal effect); conditions: U2OS GR-GFP nuclear translocation, laser cytometry, 2 h
Sequence of Glucocorticoid receptor (Homo sapiens) (P04150 whole entry, looked up, the tested form may be a part): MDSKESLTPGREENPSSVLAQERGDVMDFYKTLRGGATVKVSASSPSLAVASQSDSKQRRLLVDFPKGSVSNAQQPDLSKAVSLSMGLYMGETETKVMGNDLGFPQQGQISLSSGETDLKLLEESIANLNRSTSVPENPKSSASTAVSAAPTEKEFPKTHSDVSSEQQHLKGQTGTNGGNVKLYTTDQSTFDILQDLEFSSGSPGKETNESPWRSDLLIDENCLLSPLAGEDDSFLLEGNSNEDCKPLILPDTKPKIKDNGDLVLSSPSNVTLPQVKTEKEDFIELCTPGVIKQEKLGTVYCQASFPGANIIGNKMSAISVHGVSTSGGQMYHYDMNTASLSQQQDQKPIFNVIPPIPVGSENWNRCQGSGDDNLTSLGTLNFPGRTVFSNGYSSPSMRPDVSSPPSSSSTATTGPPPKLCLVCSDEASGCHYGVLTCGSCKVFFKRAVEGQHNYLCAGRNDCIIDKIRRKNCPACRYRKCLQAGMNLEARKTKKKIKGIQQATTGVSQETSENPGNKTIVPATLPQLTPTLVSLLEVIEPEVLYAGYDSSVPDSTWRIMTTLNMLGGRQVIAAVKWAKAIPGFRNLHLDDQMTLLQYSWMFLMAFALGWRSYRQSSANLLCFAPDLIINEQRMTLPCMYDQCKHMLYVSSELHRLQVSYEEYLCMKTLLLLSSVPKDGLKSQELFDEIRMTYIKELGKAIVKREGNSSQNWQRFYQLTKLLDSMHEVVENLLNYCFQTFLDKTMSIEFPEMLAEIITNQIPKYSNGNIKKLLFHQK

[17] = target: ATPase family AAA domain-containing protein 5 (Homo sapiens) (UniProt Q96QE3); test: qHTS screen for small molecules that inhibit ELG1-dependent DNA repair in human embryonic kidney (HEK293T) cells expressing luciferase-tagged ELG1: Hit Confirmation using MMS Stimulated ELG1 (AID 624249);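 note: cells co-treated with MMS at 10 µM final alongside compound; luminescence of ELG1-luciferase fusion read with Amplight reagent; % is set by controls: 0 for no effect and ±100 for the full control effect; nearly all actives have a fitted effect of over 60% in size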
Outline: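 ELG1-luciferase HEK293T cells were plated at 2,000 cells/well, and about 5 h later test compounds were pin-transferred alongside MMS (final 10 µM). After 16 h, luciferase activity was read with Amplight reagent; hits suppress the signal.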

[18] = qHTS screen for small molecules that inhibit ELG1-dependent DNA repair: Hit Confirmation with MMS Viability (AID 624251);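 note: viability read 16 h after compound addition; % is set by controls: 0 for no effect and ±100 for the full control effect; nearly all actives have a fitted effect of over 60% in size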
Outline: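 ELG1-luc HEK293T cells, 2,000/well, given compounds about 5 h after plating together with MMS at 10 µM final; viability measured by CellTiter-Glo after 16 h.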

NS(=O)(=O)c1ccc(N=Nc2ccc(=O)[nH]c2O)cc1
inactive: Potency [2] | activation [3] -0.407% [at 17.1 µM, percent relative to cAMP agonist control] | Potency [4] | activity change, negative = inhibition [5] -5.26% [at 30.8 µM] | activation [6] -0.888% [at 30.8 µM]
active: Potency [1] 6.31 µM

O=C(NNC(=O)c1cc2cc(Br)ccc2oc1=O)c1ccc(O)cc1O
active: Potency [1] 56.2 µM
inactive: Potency [2] | Potency [3] | Potency [4] | Potency [5]

O=C(O)c1cccc(Nc2ccc([N+](=O)[O-])c3nonc23)c1
inactive: Potency [2] | Potency [3] | Potency [4] | Potency [6]

CC(C)(C)Cc1c(-c2ccco2)nc2ccc(Cl)cn12
inactive: Potency [2] | activation [3] 1.87% [at 17.1 µM, percent relative to cAMP agonist control] | Potency [4] | activation [6] 3.65% [at 30.8 µM]

O=C(CSc1nc(-c2cccs2)nc2cc(=O)[nH]n12)Nc1cccc(C(F)(F)F)c1
inactive: Potency [2] | Potency [3] | outcome [4] inactive [at 12.7 µM] | Potency [5] | Potency [6]

COc1ccc(OC)c2c1C(=O)c1ccccc1C2=O
inactive: Potency [2] | Potency [3] | Potency [4] | Potency [5]
active: Potency [7] 14.6 µM

O=C(Nc1ccccc1Cl)/C(Cl)=C(\Cl)S(=O)c1ccccc1 (stereo not drawn)
active: Potency [8] 3.36 µM | Potency [9] 3.16 µM | Potency [10] 3.66 µM | Potency [11] 20.6 µM
inactive: Potency [2] | Potency [3] | Potency [4] | Potency [5] | Potency [6]

CCCC[C@H]1COCCS(=O)(=O)N1Cc1ccc(Br)cc1
inactive: Potency [2] | Potency [3] | Potency [4] | Potency [6]

CCC(C)Cn1c(O)cc2nn(-c3nc4ccccc4s3)c(=O)c-2c1C (stereo not drawn)
inactive: Potency [2] | activation [3] -0.693% [at 17.1 µM, percent relative to cAMP agonist control] | Potency [4] | activity change, negative = inhibition [5] -16.7% [at 30.8 µM]
active: Potency [12] 75.7 µM

O=Nc1c(O)n(Cc2cccc(C(F)(F)F)c2)c2ccccc12
inactive: Potency [2] | Potency [3] | Potency [6]
active: Potency [4] 47.8 µM

CC(C)OC(=O)C(C#N)c1nc2ccccc2nc1N1CCCC1 (stereo not drawn)
inactive: activity change, negative = inhibition [13] 8.73% [at 17.2 µM] | activity change, negative = inhibition [14] -13.2% [at 17.2 µM] | outcome [15] | Potency [16] > 20.6 µM | Potency [2] | activation [3] 3.69% [at 17.1 µM, percent relative to cAMP agonist control] | Potency [4] | activity change, negative = inhibition [5] -19.9% [at 30.8 µM] | activation [6] 3.58% [at 30.8 µM]

CC1(C)Cc2c(C#N)c(N3CCN(C(=O)c4ccco4)CC3)nc(-c3ccco3)c2CS1
inactive: Potency [16] > 20.6 µM | Potency [2] | Potency [3] | Potency [4] | Potency [5] | Potency [6]

COc1cc(N)c(Cl)cc1C(=O)OCC(=O)c1ccc2c(c1)NC(=O)CO2
inactive: Potency [17] | outcome [18] | Potency [2] | Potency [3] | Potency [4] | Potency [5] | Potency [6]

CCCC(=O)NC(c1ccc(C)cc1)c1ccc2cccnc2c1O (stereo not drawn)
inactive: Potency [2] | activation [3] 0% [at 17.1 µM, percent relative to cAMP agonist control] | Potency [4] | activation [6] 7.43% [at 30.8 µM]

CC1=CCC[C@@H]2[C@@](C)(CC/C(C)=C/C(=O)O)[C@H](C)CC[C@@]12C
inactive: Potency [2] | activation [3] 7.29% [at 17.1 µM, percent relative to cAMP agonist control] | Potency [4] | activation [6] 10.7% [at 30.8 µM]

C[C@@H]1COC(=O)[C@H](NC(=O)OCC2c3ccccc3-c3ccccc32)C/C=C\C[C@@H](CC(=O)N[C@H](CO)Cc2ccccc2)C(=O)N1
inactive: Potency [2] | activation [3] 2.82% [at 17.1 µM, percent relative to cAMP agonist control] | Potency [4] | activation [6] -0.359% [at 30.8 µM]

COc1ccc(C2CC(=O)c3c(O)cc(O)cc3O2)c(CC=C(C)C)c1OC (stereo not drawn)
inactive: Potency [2] | Potency [3] | Potency [6]
active: Potency [4] 67.5 µM

C=CCn1c(SCC(=O)Nc2cc(Cl)ccc2C(=O)O)nc2sc(C)c(C)c2c1=O
inactive: Potency [2] | activation [3] 10.1% [at 17.1 µM, percent relative to cAMP agonist control] | Potency [4] | activation [6] 1.53% [at 30.8 µM]

CCCCC[C@@H](C)N1C[C@H](COCc2ccccc2)Oc2cc(N3CC[C@@H](O)C3)ccc2S1(=O)=O
inactive: Potency [2] | Potency [3] | Potency [4] | Potency [6]

CCOC(=O)c1nc(C)nc(Sc2n[nH]c(-c3cc(Cl)cc(Cl)c3)n2)c1C
inactive: Potency [2] | activation [3] 2.66% [at 17.1 µM, percent relative to cAMP agonist control] | Potency [4] | activation [6] 19.4% [at 30.8 µM]

Nc1ccc(N2CCCCC2)c2nonc12
inactive: Potency [2] | activation [3] -6.41% [at 17.1 µM, percent relative to cAMP agonist control] | Potency [4] | activation [6] 6.94% [at 30.8 µM]

Cc1cccc(N2C(=O)C(O)=C(C(=O)c3cccs3)C2c2cccc(Oc3ccccc3)c2)n1 (stereo not drawn)
inactive: Potency [2] | Potency [3] | Potency [4] | Potency [6]

Cc1ccc(NS(=O)(=O)c2cccc(C(=O)OCC(=O)NCc3ccco3)c2)cc1
inactive: Potency [2] | Potency [3] | Potency [4] | Potency [6]
